Measurements as given in the supplement of paper PMC6555819.

Legend:
Experiment in all cases: PBM binding z-score (relative to random genomic background probes); higher = stronger binding; sequences stand for … in GC…GCGATTGACAGCGTAGAATGAAGG
[1] = test system: RARb homodimer (NR concentration 270 nM)
How it was run: (§1)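 Probes were double-stranded and carried 34-nt variable regions with direct-repeat seeds, single-nucleotide variants, half-site ablations and random human genomic background sequences, printed on custom Agilent 4×180K protein-binding microarrays. Arrays were incubated 1 h with ligand-free nuclear receptor dimers in PBS pH 7.4, 2% milk, 0.02% Triton X-100, 1 mM DTT, 0.2 mg/mL BSA and 0.4 mg/ml salmon testes DNA. Antibodies against each partner (one per run) detected binding, and scanned fluorescence was regression-normalized. Binding z-scores use the random background probes as reference.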

[2] = test system: RARg:RXRa (NR concentration 270 nM, RXRa partner concentration 90 nM)
How it was run: as §1

[3] = test system: RARg homodimer (NR concentration 270 nM)
How it was run: as §1

[4] = test system: RXRa DBDmut IVT, anti-RXR (DBD mutation: RXRa K156A/R161A, NR concentration 90 nM)
How it was run: as §1

[5] = test system: RXRa homodimer (NR concentration 180 nM)
How it was run: as §1

[6] = test system: THRa:RXRa (NR concentration 90 nM, RXRa partner concentration 90 nM)
How it was run: as §1

[7] = test system: THRa homodimer (NR concentration 90 nM)
How it was run: as §1

[8] = test system: VDR homodimer (NR concentration 270 nM)
How it was run: as §1

## ATCTCTAGGTAACAAGTCCAGTGAAAGAGAGGAC
[1]
  PBM binding z-score: 0.709
[2]
  PBM binding z-score: 0.499
[3]
  PBM binding z-score: 0.722
[4]
  PBM binding z-score: 0.0341
[5]
  PBM binding z-score: 0.552
[6]
  PBM binding z-score: 0.997
[7]
  PBM binding z-score: 0.64
[8]
  PBM binding z-score: 0.635

## CGTCGAAGTTCAAGGTAACGTAACAGAAAGCAGC
[1]
  PBM binding z-score: 1.95
[2]
  PBM binding z-score: 2.79
[3]
  PBM binding z-score: 3.25
[4]
  PBM binding z-score: 3.69
[5]
  PBM binding z-score: 2.21
[6]
  PBM binding z-score: 2.07
[7]
  PBM binding z-score: 0.792
[8]
  PBM binding z-score: 1.74

## ATATGTAGGTTACATCCGGGACATTCAGGCTATG
[1]
  PBM binding z-score: 0.852
[2]
  PBM binding z-score: 1.56
[3]
  PBM binding z-score: 1.27
[4]
  PBM binding z-score: 0.669
[5]
  PBM binding z-score: 1.27
[6]
  PBM binding z-score: 2.66
[7]
  PBM binding z-score: 1.46
[8]
  PBM binding z-score: 0.967

## CCTGCTAGGTCAATAGTCAGCTAAAGCAGCTCGC
[1]
  PBM binding z-score: 2.18
[2]
  PBM binding z-score: 3.06
[3]
  PBM binding z-score: 3.91
[4]
  PBM binding z-score: 1.56
[5]
  PBM binding z-score: 1.42
[6]
  PBM binding z-score: 1.74
[7]
  PBM binding z-score: 0.258
[8]
  PBM binding z-score: -0.379

## GCTAGTTGGTCAGTAAAAGGTCACACATCGGTCG
[1]
  PBM binding z-score: 5.17
[2]
  PBM binding z-score: 5.41
[3]
  PBM binding z-score: 4.73
[4]
  PBM binding z-score: 0.844
[5]
  PBM binding z-score: 5.27
[6]
  PBM binding z-score: 3.54
[7]
  PBM binding z-score: 1.84
[8]
  PBM binding z-score: 1.47

## CGAACTAGGTCAGAACAAGACAGTGAAGGATGAT
[1]
  PBM binding z-score: 1.79
[2]
  PBM binding z-score: 2.37
[3]
  PBM binding z-score: 3.15
[4]
  PBM binding z-score: 0.577
[5]
  PBM binding z-score: 1.31
[6]
  PBM binding z-score: 1.32
[7]
  PBM binding z-score: 0.101
[8]
  PBM binding z-score: 0.237

## CATACAGGGTCAGCAAGGCCAGAGTAGGGACGGC
[1]
  PBM binding z-score: 3.4
[2]
  PBM binding z-score: 4.63
[3]
  PBM binding z-score: 5.18
[4]
  PBM binding z-score: 1.92
[5]
  PBM binding z-score: 4.64
[6]
  PBM binding z-score: 3.29
[7]
  PBM binding z-score: 1.03
[8]
  PBM binding z-score: 2.08

## AGAATGAGGTTGTTAAGATCAGGGAATTGCGGTC
[1]
  PBM binding z-score: 0.126
[2]
  PBM binding z-score: 0.00616
[3]
  PBM binding z-score: -0.0271
[4]
  PBM binding z-score: 1.17
[5]
  PBM binding z-score: 0.15
[6]
  PBM binding z-score: 0.608
[7]
  PBM binding z-score: 0.246
[8]
  PBM binding z-score: 0.542

## CAAACTAGGTCAAGAGGGCAAAGTCCGCTTCCCG
[1]
  PBM binding z-score: 4.13
[2]
  PBM binding z-score: 5.73
[3]
  PBM binding z-score: 5.4
[4]
  PBM binding z-score: 1.86
[5]
  PBM binding z-score: 4.07
[6]
  PBM binding z-score: 3.04
[7]
  PBM binding z-score: 1.03
[8]
  PBM binding z-score: 1.78

## GCATATAGGTAATAGAAGGTGAAAGTCCGATTGT
[1]
  PBM binding z-score: 0.803
[2]
  PBM binding z-score: 0.423
[3]
  PBM binding z-score: 0.585
[4]
  PBM binding z-score: 0.488
[5]
  PBM binding z-score: 0.618
[6]
  PBM binding z-score: 2.5
[7]
  PBM binding z-score: -0.242
[8]
  PBM binding z-score: 0.274

## CGTCCAAGGTCAGACAGGTCAGTGAATGCCGAGT
[1]
  PBM binding z-score: 4.84
[2]
  PBM binding z-score: 5.32
[3]
  PBM binding z-score: 6.13
[4]
  PBM binding z-score: 3.11
[5]
  PBM binding z-score: 4.43
[6]
  PBM binding z-score: 3.97
[7]
  PBM binding z-score: 2.16
[8]
  PBM binding z-score: 3.77

## CAAACTAGGTCACAGAGGTCACAGTCCGTGCGTA
[1]
  PBM binding z-score: 5.65
[2]
  PBM binding z-score: 7.17
[3]
  PBM binding z-score: 7.58
[4]
  PBM binding z-score: 2.76
[5]
  PBM binding z-score: 7.39
[6]
  PBM binding z-score: 4.67
[7]
  PBM binding z-score: 3.58
[8]
  PBM binding z-score: 6.14

## GGAACGAGGGCATTTGAGTTGATAGCATGGCGAT
[1]
  PBM binding z-score: 0.691
[2]
  PBM binding z-score: 1.17
[3]
  PBM binding z-score: 1.29
[4]
  PBM binding z-score: 3.42
[5]
  PBM binding z-score: 0.881
[6]
  PBM binding z-score: 3.57
[7]
  PBM binding z-score: -0.202
[8]
  PBM binding z-score: 3.57

## CCTTACGGGCCACTCCAGGTTATAGCATCGGAGT
[1]
  PBM binding z-score: 0.457
[2]
  PBM binding z-score: 0.099
[3]
  PBM binding z-score: 0.515
[4]
  PBM binding z-score: -0.62
[5]
  PBM binding z-score: -0.0369
[6]
  PBM binding z-score: 2.62
[7]
  PBM binding z-score: 0.204
[8]
  PBM binding z-score: 0.0382

## TCTGCTGGGTCAGTTGGTCAGCTAACGAGCTGCC
[1]
  PBM binding z-score: 2.12
[2]
  PBM binding z-score: 2.77
[3]
  PBM binding z-score: 2.99
[4]
  PBM binding z-score: 0.212
[5]
  PBM binding z-score: 1.06
[6]
  PBM binding z-score: 0.669
[7]
  PBM binding z-score: -0.537
[8]
  PBM binding z-score: -0.562

## GGAACGAGGGCAAGATGATAGCAGAGTTTGATGG
[1]
  PBM binding z-score: 1.21
[2]
  PBM binding z-score: 1.2
[3]
  PBM binding z-score: 1.78
[4]
  PBM binding z-score: 1.52
[5]
  PBM binding z-score: 0.962
[6]
  PBM binding z-score: 0.971
[7]
  PBM binding z-score: -0.0312
[8]
  PBM binding z-score: 1.08

## GCGACTGGGGCAAAGGAGGTTACCATAAGGTTGG
[1]
  PBM binding z-score: 1.87
[2]
  PBM binding z-score: 1.1
[3]
  PBM binding z-score: 1.14
[4]
  PBM binding z-score: -0.468
[5]
  PBM binding z-score: 1.12
[6]
  PBM binding z-score: 3.4
[7]
  PBM binding z-score: 0.609
[8]
  PBM binding z-score: 0.291

## TCATATTGGTAAACAGGTGAAAGTCCGTAAGTTA
[1]
  PBM binding z-score: 0.882
[2]
  PBM binding z-score: 0.412
[3]
  PBM binding z-score: 0.0109
[4]
  PBM binding z-score: 1.5
[5]
  PBM binding z-score: 0.951
[6]
  PBM binding z-score: 0.634
[7]
  PBM binding z-score: 0.5
[8]
  PBM binding z-score: 0.487

## GATAAAGGGTCAAGGCCAGAGTACGCGTATTGAT
[1]
  PBM binding z-score: 4.87
[2]
  PBM binding z-score: 6.46
[3]
  PBM binding z-score: 6.91
[4]
  PBM binding z-score: 2.52
[5]
  PBM binding z-score: 6.59
[6]
  PBM binding z-score: 3.38
[7]
  PBM binding z-score: 0.263
[8]
  PBM binding z-score: 2.36

## AGAATGAGGTTAATAAGATCAGGGAATTGCGGTC
[1]
  PBM binding z-score: 0.992
[2]
  PBM binding z-score: 1.32
[3]
  PBM binding z-score: 1.09
[4]
  PBM binding z-score: 1.16
[5]
  PBM binding z-score: 1.82
[6]
  PBM binding z-score: 2.04
[7]
  PBM binding z-score: 0.762
[8]
  PBM binding z-score: 0.247

## TCATATAAGTAAAAGGTGAAAGTCGGTGTGGTAA
[1]
  PBM binding z-score: 1.85
[2]
  PBM binding z-score: 1.3
[3]
  PBM binding z-score: 0.831
[4]
  PBM binding z-score: 1.85
[5]
  PBM binding z-score: 2.11
[6]
  PBM binding z-score: 1.46
[7]
  PBM binding z-score: 0.55
[8]
  PBM binding z-score: 0.109

## TTACCAACGTGAAAGGTCGTTGATGCACGCCTTG
[1]
  PBM binding z-score: 1.63
[2]
  PBM binding z-score: 1.54
[3]
  PBM binding z-score: 0.872
[4]
  PBM binding z-score: 0.467
[5]
  PBM binding z-score: 2.73
[6]
  PBM binding z-score: 1.35
[7]
  PBM binding z-score: -0.282
[8]
  PBM binding z-score: 1.13

## TCATATAGGTAAAAGGTGAGAGTCGGTGTGGTAA
[1]
  PBM binding z-score: 1.5
[2]
  PBM binding z-score: 1.39
[3]
  PBM binding z-score: 0.67
[4]
  PBM binding z-score: 1.49
[5]
  PBM binding z-score: 2.55
[6]
  PBM binding z-score: 1.26
[7]
  PBM binding z-score: 0.546
[8]
  PBM binding z-score: 0.255

## ATCGAAAGGTCGCGAGGTGAGTATACAGAAAGGC
[1]
  PBM binding z-score: 3.4
[2]
  PBM binding z-score: 5.11
[3]
  PBM binding z-score: 4.94
[4]
  PBM binding z-score: 0.903
[5]
  PBM binding z-score: 5.7
[6]
  PBM binding z-score: 3.45
[7]
  PBM binding z-score: 0.86
[8]
  PBM binding z-score: 0.971

## ATCGAAAGGTCGTGAGGTGAGTCTACAGAAAGGC
[1]
  PBM binding z-score: 3.17
[2]
  PBM binding z-score: 4.64
[3]
  PBM binding z-score: 3.92
[4]
  PBM binding z-score: 1.06
[5]
  PBM binding z-score: 5.19
[6]
  PBM binding z-score: 3.48
[7]
  PBM binding z-score: 1.43
[8]
  PBM binding z-score: 1.09

## AGAATGAGGTTATAAGTAGATCAGGGAAGAAAGT
[1]
  PBM binding z-score: 0.89
[2]
  PBM binding z-score: 1.35
[3]
  PBM binding z-score: 0.794
[4]
  PBM binding z-score: 1.41
[5]
  PBM binding z-score: 2.12
[6]
  PBM binding z-score: 2.1
[7]
  PBM binding z-score: 0.689
[8]
  PBM binding z-score: 1.09

## GTACCCAGGTGAATAGGTCGTTGATGAGTAGGCG
[1]
  PBM binding z-score: 1.16
[2]
  PBM binding z-score: 1.5
[3]
  PBM binding z-score: 0.814
[4]
  PBM binding z-score: -0.431
[5]
  PBM binding z-score: 1.18
[6]
  PBM binding z-score: 1.31
[7]
  PBM binding z-score: 0.537
[8]
  PBM binding z-score: 0.0528

## CATACAGGGTCAGCTAGGCTAGAGTAGGGACGGC
[1]
  PBM binding z-score: 3.04
[2]
  PBM binding z-score: 4.09
[3]
  PBM binding z-score: 4.3
[4]
  PBM binding z-score: 1.33
[5]
  PBM binding z-score: 3.94
[6]
  PBM binding z-score: 2.84
[7]
  PBM binding z-score: 1.02
[8]
  PBM binding z-score: 1.04

## CGTCCAAGGTGAGCAGGTCAGTGAAAGCGACGTG
[1]
  PBM binding z-score: 2.7
[2]
  PBM binding z-score: 2.24
[3]
  PBM binding z-score: 2.37
[4]
  PBM binding z-score: -0.254
[5]
  PBM binding z-score: 1.09
[6]
  PBM binding z-score: 2
[7]
  PBM binding z-score: 0.649
[8]
  PBM binding z-score: -0.353
